Most compounds without a hit are left out; they make up all but 12% or so of the library.
Cycloheximide cs: Cycloheximide Counterscreen for Small Molecule Inhibitors of Shiga Toxin; cell reporter, cycloheximide protein synthesis inhibition counterscreen; max response, %; 12% of 300,000 active; AID 2314, 2010; in the data active = max response mostly above about 13%, no sharp cut-off; inactive = mostly below about 14%; note: read at 38.3 µM for the half of the compounds with a filed dose; 0% is about no effect
NS1 function inh: qHTS Assay for Inhibitors of Influenza NS1 Protein Function | Potency, µM (top dose mostly 46.1 µM), inactives show at the highest dose activity, positive = more growth | 0.4% of 270,000 active | AID 2326, 2010; note: potency is the fitted concentration of half-maximal effect; actives are rising curves; nearly all actives have a fitted effect of over 50% in size
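Read-out: OD600 growth recovery of NS1-expressing budding yeast. Cells grown overnight at 30C in -URA glucose medium, washed, resuspended and diluted 1:100 in 2% galactose assay medium, pH 6.0. Same strain lacking NS1 served as positive control.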
SARS PLpro yeast-1: qHTS of Yeast-based Assay for SARS-CoV PLP | S. cerevisiae expressing SARS-CoV PLpro, growth rescue | Potency, µM (series often up to 32.9 µM), for inactives: at the highest dose activity, positive = growth rescue, usual class: activators | 0.19% of 330,000 active | AID 485353, 2010; note: potency is the fitted concentration of half-maximal effect; 0% is about no effect; nearly all actives have a fitted effect of over 55% in size
Shiga inhibitor: A qHTS for Small Molecule Inhibitors of Shiga Toxin | Vero cells, Shiga toxin protein synthesis inhibition reporter | inhibition, % at 38.7 µM | AID 2315, 2010 | 9.2% of 290,000 active; in the data active = inhibition mostly above about 28%, no sharp cut-off; inactive = mostly below about 43%; note: 0% is about no effect
Flu NS1 inh: Assay for Inhibitors of Influenza NS1 Protein Function: Hit Validation; shares compounds with NS1 function inh; influenza NS1 function cell assay, 15-point titration; activity change, negative = inhibition, % at 32.9 µM; 1,400 tested, under 10 active; note: 0% is about no effect
PR8 titer: Assay for Inhibitors of Influenza NS1 Protein Function: Influenza virus replication assay in MDCK cells infected with virus A/PR/8/34; shares compounds with NS1 function inh; MDCK infected influenza A/PR/8/34, virus titer TCID50; stronger effect = lower value; virus titer (log TCID50), log10 TCID50 at 5 µM; 30% of 95 active; AID 504647, 2011; call rule not given here
SARS PLpro yeast-2: qHTS of Yeast-based Assay for SARS-CoV PLP: Hit Validation | shares compounds with SARS PLpro yeast-1 | yeast expressing SARS-CoV PLpro, growth phenotype rescue | calls only | 19% of 1,000 active | AID 652038, 2013; call rule not given here
Numbers without * were called inactive; i = inactive; ? = inconclusive; · = no result shown; + = active, no number; ! = not active in a repeat. Unless noted, calls come from the whole dose curve.

SMILES	Cycloheximide cs	NS1 function inh	SARS PLpro yeast-1	Shiga inhibitor	Flu NS1 inh	SARS PLpro yeast-2	others
Cc1ccc(C(=O)Nc2sc3c(c2C(=O)NCc2ccco2)CCCC3)cc1	13	3%	11%	34	·	·
Cc1ccc(S(=O)(=O)N2CCOCC2)cc1NC(=O)CSc1n[nH]c(N)n1	-1	10%	2%	-6	·	·
O=C(OCc1cn(-c2ccc(Cl)cc2)nn1)c1ccccc1	1	-15%	-4%	18	·	·
COc1cccc(C(=O)Oc2c(CN3CCOCC3)cc(Cl)c3cccnc23)c1	28	-11%	?	-6	·	i
CCn1c(N2CCN(CC(=O)c3c(C)n(C)c4ccc(OC)cc34)CC2)nc2c1c(=O)[nH]c(=O)n2C	-2	11µM*	-1%	0	-37	·
CCOc1cc(NC(=O)c2ccco2)c(OCC)cc1NC(=O)c1ccco1	-6	5%	-1%	-7	·	·
CC(C)OCCCNC(=O)COCC(=O)Nc1ccc(OCCc2ccccc2)cc1	-3	-24%	0%	-23	·	·
Oc1c(C(c2ccccc2)N2CCCCC2)sc2ncnn12 (centres undefined)	-2	?	1%	-5	1	·
Cc1ccccc1C(=O)Nc1cccc(C(=O)N/N=C/c2cc(Cl)cc([N+](=O)[O-])c2O)c1	0	·	7.9µM*	-4	·	?
CCOc1ccccc1CNC(=O)CCCC(=O)n1nc(C)c2ccccc21	-1	?	1%	-4	?	·
c1ccc(-c2nc3ccccc3[nH]2)nc1	72*	4.5µM*	-47%	117*	?	·
C=CCOC(=O)C1=C(C)Nc2nnnn2C1c1ccc(OC)cc1OC (centres undefined)	-7	-2%	-4%	4	·	·
C=CCc1ccc(OCCn2cncn2)c(OC)c1	-2	-14%	?	3	·	i
CCN(CC)c1ccc(/C=N/NC(=O)CCC(=O)NCc2ccccc2)c(O)c1	13	-2%	4µM*	26	·	i
CON(C)C(=O)c1ccccc1N(C)C(=O)OC(C)(C)C	·	·	0%	·	·	·
CCC(C)c1ccc(S(=O)(=O)N2CCN(CC(O)COCC3CCCO3)CC2)cc1 (centres undefined)	·	·	1%	·	·	·
CSc1ccc(/C=C(\NC(=O)c2ccccc2)C(=O)NN)cc1	7	?	1%	3	·	·
COc1ccc(S(=O)(=O)N2CCOC2CNC(=O)C(=O)NCCc2c[nH]c3ccccc23)cc1C (centres undefined)	-3	14µM*	-3%	-18	1	·
Cc1cc(C)c2sc(NNC(=O)c3ccc(S(=O)(=O)N4CCc5ccccc5C4)cc3)nc2c1	-1	11µM*	7.9µM*	-4	6	+
Cc1cc(-c2ccco2)c(C#N)c2nc3ccccc3n12	18	-71%	-8%	43	·	·
CC(C)COc1ccc(-c2nn(-c3ccccc3)cc2C(=O)Nc2nccs2)cc1	0	11µM*	?	10	0	+
COc1ccc(OC(=O)c2ccncc2)cc1	6	?	?	-15	-2	i
O=C(CSc1nnc(-c2ccccc2)n1C1CCCCC1)Nc1ccc(S(=O)(=O)Nc2ccccn2)cc1	2	?	0%	-7	-9	·
COc1ccc2c(c1)c(C(=O)N/N=C/c1ccc(Br)cc1)c(C)n2C	0	-14%	-6%	1	·	·
COc1ccc(CCNC(=O)CSc2nc(N)c(C#N)c(-c3cccs3)c2C#N)cc1OC	-2	4.5µM*	-2%	18	9	·
SMILES	Cycloheximide cs	NS1 function inh	SARS PLpro yeast-1	Shiga inhibitor	Flu NS1 inh	SARS PLpro yeast-2	others
O=C(O)C1CCCCC1C(=O)Nc1cccc(Cl)c1Cl (centres undefined)	-4	-2%	-12%	-5	·	·
CN1OC2C(=O)N(c3ccccc3)C(=O)C2C1c1ccc(F)cc1 (centres undefined)	3	?	?	71	12	i
COC(c1ccccc1)c1nnc(CCC(=O)N2CCN(C3CCCC3)CC2)o1 (centres undefined)	-3	1%	3%	-2	·	·
COc1ccc(C(=O)CC(=O)C(=O)NCCc2cccc(C)c2)cc1	8	8%	20µM*	9	·	+
CCOC(=O)N1CCN=C1SCc1ccc(C(F)(F)F)cc1	-5	·	3%	32	·	·
CCOC(=O)C(CCC(C)=O)C(=O)c1ccccc1 (centres undefined)	-1	13%	19%	-5	·	·
CC(=NCc1cccnc1)c1c(O)n(-c2ccccc2C)c(=O)[nH]c1=O	1	8%	3.5µM*	-16	·	i
COc1ccc(/C=C/c2cc(=O)c3cc(Cl)ccc3o2)cc1	9	-50%	-30%	17	·	·
O=C(NCc1ccccc1Cl)c1ccc[nH]1	-3	0%	-1%	-2	·	·
Cn1cc(SCC(=O)NCc2ccc(F)cc2)c2ccccc21	9	·	-6%	-14	·	·
Cc1cccc(C(=O)NC2C(=O)NNC2c2ccc(Cl)cc2)c1 (centres undefined)	-5	·	4%	-35	·	·
C/C(=N\NC(=O)C(C)n1nc(C)c([N+](=O)[O-])c1C)c1ccccc1O (centres undefined)	5	15%	?	-20	·	i
Cc1ccc2c(c1)-c1nc3ccccc3cc1C2=NC1CCCCC1	55*	4%	?	85*	·	i
N#C/C(=C\C=C\c1ccccc1[N+](=O)[O-])C(=O)NC1CCCCC1	-3	·	?	20	·	i
CN(C)N1C(N)=C(C#N)C(c2cccc3ccccc23)C2=C1CC(c1ccccc1)CC2=O (centres undefined)	6	22µM*	0%	-7	-1	·
O=C(CSc1nnc(-c2ccccc2)n1-c1ccccc1)NCc1ccco1	-1	18µM*	-8%	44	1	·
COC(=O)C1=C(C)N2C(=O)CSC2=NC1c1ccc2c(c1)OCO2 (centres undefined)	1	13µM*	-7%	-21	31	·
CC(=O)NCCC(=O)Nc1nc(-c2ccc3ccccc3c2)cs1	29*	-1%	?	52*	·	i
COc1cc(NC(=O)COC(=O)c2cc(S(=O)(=O)N3CCCCC3)ccc2Cl)c(C)cc1[N+](=O)[O-]	-6	14µM*	2%	3	10	·	PR8 titer=8.3
CCOc1ccc(OCCSc2ccc(S(=O)(=O)N3CCN(C)CC3)cn2)cc1	·	·	10%	·	·	·
COc1ccc(C(=O)Oc2ccc(F)cc2C(=O)/C=C/c2ccc(OC)c(OC)c2)cc1	-2	32%	19%	-11	·	·
N#Cc1nc(-c2ccc(F)cc2)oc1N1CCCC1	4	7%	?	10	·	i

Screening data (PubChem BioAssay)
